According to PubChem BioAssay AID1159580 (chemical genetic matrix, 2015):
Values joined by “and” are separate entries in the source; they are usually repeats but may differ in a detail not shown here. Equal entries are not always repeated. About 2,000 (36%) of roughly 5,500 compounds were called active. About 18% were inconclusive and are not listed. Rule as the data show it: active = normalized growth mostly below about 0.91 (no sharp cut-off); inconclusive = no clear call, values can overlap the other calls; inactive = mostly above about 0.92. The list shows a part of the results.

Experiment: chemical genetic growth profiling, strain panel (AID 1159580);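 also: tested at 20 µM; growth read once vehicle control cultures reached saturation at 30 °C; 1 = growth at the plate median or of vehicle wells; lower values mean less growth of the strain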
Details: S. cerevisiae deletion strains, growth OD

Measured: normalized growth

COC(=O)CCC(C)C1CCC2C3CC[C@@H]4C[C@H](O)CC[C@]4(C)C3C[C@H](O)[C@]12C (stereo partly drawn)
active: locus YAL021C, strain ccr4, stronger effect = lower value 1.11 [resistant] | locus YBL061C, strain skt5, stronger effect = lower value 0.9 | locus YBR023C, strain chs3, stronger effect = lower value 0.909 | locus YDR137W, strain rgp1, stronger effect = lower value 0.754 | locus YDR159W, strain sac3, stronger effect = lower value 0.757 | locus YDR195W, strain ref2 0.802 | locus YDR392W, strain spt3, stronger effect = lower value 0.331 | locus YER155C, strain BEM2 (second series), stronger effect = lower value 0.746 | locus YGR229C, strain SMI1, stronger effect = lower value 0.709 | locus YHR013C, strain ard1, stronger effect = lower value 1.34 [resistant] | locus YHR079C, strain IRE1, stronger effect = lower value 0.826 | locus YHR142W, strain chs7, stronger effect = lower value 0.819 | locus YJL095W, strain BCK1 (second series), stronger effect = lower value 0.867 | locus YJL166W, strain qcr8, stronger effect = lower value 0.892
0.819 (inactive) and 0.826 (active): locus YJL095W, strain BCK1, stronger effect = lower value
inactive: locus YAL013W, strain DEP1, stronger effect = lower value 0.983 | locus YAL026C, strain drs2, stronger effect = lower value 1 | locus YAL030W, strain snc1, stronger effect = lower value 0.987 | locus YBR009C, strain hhf1, stronger effect = lower value 0.925 | locus YBR021W, strain FUR4, stronger effect = lower value 1.01 | locus YBR171W, strain sec66, stronger effect = lower value 1.01 | locus YBR229C, strain ROT2, stronger effect = lower value 0.998 | locus YBR231C, strain swc5, stronger effect = lower value 0.978 | locus YBR279W, strain paf1, stronger effect = lower value 0.996 | locus YCL011C, strain gbp2, stronger effect = lower value 0.966 | locus YCL016C, strain dcc1, stronger effect = lower value 0.967 | locus YCL029C, strain bik1, stronger effect = lower value 1.01 | locus YCL061C, strain MRC1, stronger effect = lower value 0.992 | locus YCL069W, strain vba3, stronger effect = lower value 1.01 | locus YCR088W, strain abp1, stronger effect = lower value 1 | locus YDL005C, strain med2, stronger effect = lower value 0.983 | locus YDL035C, strain GPR1, stronger effect = lower value 0.989 | locus YDL040C, strain nat1, stronger effect = lower value 0.985 | locus YDL074C, strain BRE1, stronger effect = lower value 0.849 | locus YDL101C, strain DUN1, stronger effect = lower value 0.973 | locus YDL134C, strain PPH21, stronger effect = lower value 0.951 | locus YDL185W, strain tfp1, stronger effect = lower value 1.02 | locus YDL192W, strain arf1, stronger effect = lower value 0.922 | locus YDR001C, strain nth1, stronger effect = lower value 0.996 | locus YDR069C, strain doa4, stronger effect = lower value 1.04 | locus YDR101C, strain arx1, stronger effect = lower value 1 | locus YDR162C, strain NBP2, stronger effect = lower value 0.928 | locus YDR297W, strain sur2, stronger effect = lower value 0.986 | locus YDR318W, strain mcm21, stronger effect = lower value 0.993 | locus YDR334W, strain swr1, stronger effect = lower value 1.01 | locus YDR335W, strain msn5, stronger effect = lower value 0.975 | locus YDR388W, stronger effect = lower value 1.02 | locus YDR502C, strain sam2, stronger effect = lower value 1.02 | locus YEL003W, strain gim4, stronger effect = lower value 0.99 | locus YEL037C, strain rad23, stronger effect = lower value 1.01 | locus YEL061C, strain CIN8 (second series), stronger effect = lower value 0.999 | locus YEL061C, strain CIN8, stronger effect = lower value 0.975 | locus YER015W, strain faa2, stronger effect = lower value 1 | locus YER016W, strain bim1, stronger effect = lower value 0.962 | locus YER110C, stronger effect = lower value 1.02 | locus YER111C, strain swi4, stronger effect = lower value 0.996 | locus YER155C, strain BEM2, stronger effect = lower value 0.955 | locus YER167W, strain BCK2, stronger effect = lower value 1.01 | locus YFR010W, strain ubp6, stronger effect = lower value 1.04 | locus YGL078C, strain dbp3, stronger effect = lower value 1.02 | locus YGL086W, strain mad1, stronger effect = lower value 0.997 | locus YGL167C, strain pmr1, stronger effect = lower value 0.971 | locus YGL173C, strain kem1, stronger effect = lower value 0.992 | locus YGL227W, strain vid30, stronger effect = lower value 1 | locus YGL240W, strain doc1, stronger effect = lower value 0.928 | locus YGL248W, strain PDE1, stronger effect = lower value 0.95 | locus YGL253W, strain hxk2, stronger effect = lower value 0.985 | locus YGR135W, strain pre9, stronger effect = lower value 1.01 | locus YGR252W, strain gcn5, stronger effect = lower value 0.887 | locus YHR027C, strain rpn1, stronger effect = lower value 1 | locus YHR079C, strain IRE1 (second series), stronger effect = lower value 1 | locus YHR094C, strain hxt1, stronger effect = lower value 1.03 | locus YHR129C, strain ARP1, stronger effect = lower value 0.955 | locus YHR200W, strain rpn10, stronger effect = lower value 1.02 | locus YIL066C, strain RNR3, stronger effect = lower value 0.923 | locus YIL073C, strain SPO22, stronger effect = lower value 1.27 | locus YIL125W, strain kgd1, stronger effect = lower value 1.01 | locus YIR030C, strain dcg1, stronger effect = lower value 1.01 | locus YJL092W, strain hpr5, stronger effect = lower value 1 | locus YJL115W, strain asf1, stronger effect = lower value 1.01 | locus YJL129C, strain trk1, stronger effect = lower value 0.934 | locus YJL134W, strain LCB3, stronger effect = lower value 1.01 | locus YJL154C, strain vps35, stronger effect = lower value 1.01 | locus YJL164C, strain tpk1, stronger effect = lower value 0.957 | locus YJL168C, strain set2, stronger effect = lower value 1.01 | locus YJL187C, strain SWE1 (second series), stronger effect = lower value 0.979 | locus YJL187C, strain SWE1, stronger effect = lower value 0.995
0.923 (inactive) and 0.843 (active): locus YHR030C, strain SLT2, stronger effect = lower value
